# Values joined by “and” are separate entries in the source; they are usually repeats but may differ in a detail not shown here. Identical values can stand only once. Among all 5,600 compounds or so, about 150 (2.7%) showed an effect of 50% or more. This excerpt belongs to a sample that is enriched for strong results. Positions of bridges follow the written chain, without caps; N, C: chain ends. Non-standard residues stand in square brackets, D forms with d. Residues, ends and D or L forms follow the SMILES beside them. *: point of attachment. NMeF = CN[C@@H](Cc1ccccc1)C(=O)O; X4 = CCC(C)C(N)C1=NC(C(=O)*)CS1; dOrn = NCCC[C@@H](N)C(=O)O
# Tests used:
# [1] = target: T1, Protein deacetylase HDAC6 (Homo sapiens) (UniProt Q9UBN7); conditions: at 10 µM
# T1 sequence (whole entry): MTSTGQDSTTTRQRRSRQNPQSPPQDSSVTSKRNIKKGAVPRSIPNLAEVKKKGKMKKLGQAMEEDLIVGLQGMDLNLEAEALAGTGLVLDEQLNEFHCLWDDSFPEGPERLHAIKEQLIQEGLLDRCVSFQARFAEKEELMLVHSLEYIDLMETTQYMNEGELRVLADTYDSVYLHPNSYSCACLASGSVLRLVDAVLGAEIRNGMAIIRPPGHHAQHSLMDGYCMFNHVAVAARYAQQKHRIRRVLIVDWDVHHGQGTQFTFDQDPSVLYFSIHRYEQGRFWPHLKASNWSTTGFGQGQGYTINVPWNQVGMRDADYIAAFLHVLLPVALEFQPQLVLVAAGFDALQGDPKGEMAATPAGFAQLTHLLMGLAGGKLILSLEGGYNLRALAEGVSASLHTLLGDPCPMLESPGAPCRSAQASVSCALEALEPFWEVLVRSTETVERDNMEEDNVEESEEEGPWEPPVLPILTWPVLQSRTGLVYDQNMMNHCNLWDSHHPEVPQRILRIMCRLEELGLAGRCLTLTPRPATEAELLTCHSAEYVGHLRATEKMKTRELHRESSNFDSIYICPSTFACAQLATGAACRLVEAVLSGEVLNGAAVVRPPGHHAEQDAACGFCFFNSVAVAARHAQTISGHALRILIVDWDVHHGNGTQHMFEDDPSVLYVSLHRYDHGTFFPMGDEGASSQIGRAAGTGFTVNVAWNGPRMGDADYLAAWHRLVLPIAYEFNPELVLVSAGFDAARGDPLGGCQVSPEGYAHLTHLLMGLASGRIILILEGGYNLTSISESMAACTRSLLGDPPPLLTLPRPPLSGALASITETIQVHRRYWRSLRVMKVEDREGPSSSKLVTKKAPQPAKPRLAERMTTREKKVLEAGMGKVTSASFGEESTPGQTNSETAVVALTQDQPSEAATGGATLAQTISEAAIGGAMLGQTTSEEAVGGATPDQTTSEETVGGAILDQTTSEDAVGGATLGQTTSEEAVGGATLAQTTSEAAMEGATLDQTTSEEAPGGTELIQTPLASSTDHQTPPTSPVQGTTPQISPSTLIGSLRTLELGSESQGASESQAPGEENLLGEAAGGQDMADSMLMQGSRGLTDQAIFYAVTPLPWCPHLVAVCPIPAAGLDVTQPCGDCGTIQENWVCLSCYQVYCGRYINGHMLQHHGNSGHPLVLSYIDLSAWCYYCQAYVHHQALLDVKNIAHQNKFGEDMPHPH
# [2] = target: Protein deacetylase HDAC6 (Homo sapiens) (UniProt Q9UBN7); conditions: at 10 µM; remark: listed apart in the source
Molecule,inhibition [1] [%],inhibition [2]
CS(=O)(=O)OC[C@H](O)[C@@H](O)COS(C)(=O)=O,2,–
COc1ccc([C@]2(O)CC[C@H](N3CC[C@@H](NC(=O)CNC(=O)c4cccc(C(F)(F)F)c4)C3)CC2)cn1,0.65,–
COc1cc(CNC(=O)CCCC/C=C/C(C)C)ccc1O,-2.58,–
O=C1NN(C(=O)Nc2ccc(Br)cc2)[C@@H](c2ccccc2)[C@@H]1c1ccccc1,13.1,–
C[C@H]1O[C@@H](O[C@H]2CC[C@@]3(C)[C@H](CC[C@@H]4[C@@H]3C[C@@H](O)[C@]3(C)[C@@H](C5=CC(=O)OC5)CC[C@]43O)C2)C[C@H](O)[C@@H]1O[C@H]1C[C@H](O)[C@H](O[C@H]2C[C@H](O)[C@H](O[C@@H]3O[C@H](CO)[C@@H](O)[C@H](O)[C@H]3O)[C@@H](C)O2)[C@@H](C)O1,-2.28,–
COc1cc(OCc2cccc(-c3ccccc3)c2C)cc(OC)c1CN1CCCC[C@H]1C(=O)O,51.3,–
c1cnc(NCc2ccc(CNc3ncccn3)cc2)nc1,0.03,–
N#Cc1cc(-c2n[nH]c(-c3ccncc3)n2)ccn1,61.8,–
O=C1c2cccc(O)c2C(=O)c2c(O)cc(CO)cc21,5.42,–
CN1C(=O)C(N2CCCCC2)S/C1=C\C(=O)O (centres undefined),0.03,–
Cc1c(Cl)cccc1S(=O)(=O)Nc1nc(CC(=O)N2CCN(C)CC2)cs1,4.81,–
O=C(Nc1cc(C(F)(F)F)ccc1O)Nc1cc(C(F)(F)F)ccc1O,0.26,–
c1ccc(OCc2ccc(CCCN3CCOCC3)cc2)cc1,22.1,–
C[C@H](N/C(=N/C#N)Nc1cccc2ncccc12)c1ccccc1,-5.84,–
CC(C)C1=C2[C@H]3CC[C@@H]4[C@@]5(C)CC[C@H](OC(=O)CC(C)(C)C(=O)O)C(C)(C)[C@@H]5CC[C@@]4(C)[C@]3(C)CC[C@@]2([C@@H](O)CN(CCN(C)C)Cc2ccc(Cl)cc2)CC1=O,-0.39,–
CC(C)(S)C(=O)N[C@@H](CS)C(=O)O,6.63,–
CN1C[C@@H]2CN(c3ccc(-c4ccccc4)nn3)C[C@@H]2C1,57.6,–
O=c1c(O)c(-c2ccc(O)c(O)c2)oc2cc(O)cc(O)c12,49.9,–
CCOC(=O)C1=C(N)Oc2ccc(Br)cc2[C@H]1[C@H](C#N)C(=O)OCC,13.4,–
CN(C)C(=S)SC(=S)N(C)C,12.2,–
O=C(CNC(=O)c1ccc(Cl)cc1)NO,1.88,–
CN1CCN(Cc2ccc(Nc3ncc(Cl)c(Nc4ccccc4S(=O)(=O)N(C)C)n3)cc2)CC1,-1.57,–
CC(=O)N(O)[C@@H]1c2cc(C#N)ccc2OC(C)(C)[C@H]1O,-2.08,–
O=C(O)CC1CC(c2ccccc2)=NO1 (centres undefined),-4.54,–
CCC(C)C(N)C1=NC(C(=O)N[C@@H](CC(C)C)C(=O)N[C@H](CCC(=O)O)C(=O)N[C@H](C(=O)N[C@H]2CCCCNC(=O)[C@H](CC(N)=O)NC(=O)[C@@H](CC(=O)O)NC(=O)[C@@H](Cc3cnc[nH]3)NC(=O)[C@@H](Cc3ccccc3)NC(=O)[C@@H]([C@H](C)CC)NC(=O)[C@@H](CCCN)NC2=O)[C@@H](C)CC)CS1 (some centres undefined) (X4-L[dE]IK[dOrn][dI][dF][dH][dD]N; lactam 4-C),25.1,–
c1ccc(CN2CCC3(CCc4ccccc43)CC2)cc1,-2.02,–
"GADOBUTROL, CHEMBL2218860",–,27.5%

Molecule,inhibition [1] [%],inhibition [2]
CC(C)CCC[C@@H](C)[C@H]1CC[C@H]2[C@@H]3CCC4=CC(=NO)CC[C@]4(C)[C@H]3CC[C@]12C,4.46,–
CCCSc1ccc2[nH]c(NC(=O)OC)nc2c1,41.8,–
CO/N=C(\C(=O)N[C@@H]1C(=O)N2C(C(=O)O)=C(C)CS[C@H]12)c1csc(N)n1,1.72,–
CCC(=O)NO,44.5,–
Cn1c(/C=C/C(=O)NO)ccc1/C=C/C(=O)c1cccc(F)c1,76.3,–
CNC(=O)c1cccc2cc(Oc3ccnc4cc(OCC5(N)CC5)c(OC)cc34)ccc12,11.4,–
O=C(Nc1ccc(Cl)cc1)Nc1ccc(Cl)c(Cl)c1,-2.56,–
COCCOc1cnc2ccn([C@H](C)c3nnc4c(F)cc(-c5cnn(C)c5)cn34)c(=O)c2c1,-3.49,–
N=C(Nc1ccccc1)c1cccs1,14.8,–
CCCCCCCCC(=O)NCc1ccc(O)c(OC)c1,58.8,–
COc1cc(N2CCOCC2)ccc1Nc1ncc(Cl)c(Nc2ccccc2NS(C)(=O)=O)n1,-0.93,–
N#Cc1cnc2c(Cl)cc(NCc3cn(CCN4CCCCCC4)nn3)cc2c1Nc1ccc(F)c(Cl)c1,-2.34,–
CS(=O)(=O)Nc1ccc(-c2coc3cc(OCc4cccc(C(=O)O)c4)ccc3c2=O)cc1,57.5,–
CN(C)c1nc(N)c(C(=O)Nc2cccnc2)nc1Cl,80.9,–
CCOC(=O)Nc1ccc(NCc2c(C)cc(C)cc2C)cc1N,-1.7,–
NC[C@H]1O[C@H](O[C@H]2[C@H](O)[C@@H](O[C@H]3O[C@H](CO)[C@@H](O)[C@H](N)[C@H]3O)[C@H](N)C[C@@H]2N)[C@H](N)C[C@@H]1O,-5.82,–
CC(=O)Oc1ccccc1C(=O)Nc1ncc([N+](=O)[O-])s1,98.3,–
Cc1c(NC(=O)c2cc3c(s2)CCCC3)cccc1-c1cn(C)c(=O)c(Nc2ccc(C3C(=O)N(C)CCN3C)cc2)n1 (racemic),-2.69,–
O=C(Nc1ccccc1C(=O)Nc1ccc(CCO)cc1)c1ccc([N+](=O)[O-])cc1,19.2,–
COc1cc(NC(=O)c2ccccn2)ccc1Cl,94.4,–
COc1cc(-c2ccc(/N=N/c3ccc4c(S(=O)(=O)O)cc(S(=O)(=O)O)c(N)c4c3O)c(OC)c2)ccc1/N=N/c1ccc2c(S(=O)(=O)O)cc(S(=O)(=O)O)c(N)c2c1O,50.8,–
"COLISTIN SULFATE, CHEMBL6067482",–,-5.33% and -3.72%
NC[C@@H]1O[C@H](O[C@H]2[C@@H](O)[C@H](O[C@@H]3[C@@H](O)[C@H](N)C[C@H](N)[C@H]3O[C@H]3O[C@H](CO)[C@@H](O)[C@H](O)[C@H]3N)O[C@@H]2CO)[C@H](N)[C@@H](O)[C@@H]1O,80.2,–
CSCC[C@H](NC(=O)[C@H](CC(C)C)NC(=O)[C@@H](Cc1c[nH]c2ccccc12)NC(=O)[C@H](Cc1ccccc1)N(C)C(=O)[C@@H](Cc1c[nH]c2ccccc12)NC(=O)[C@@H](N)CCCNC(=N)N)C(N)=O (H-R[dW][NMeF][dW]LM-NH2),-6.35,–
Cc1cn2c(N)c(Cl)cc(C(=O)NCC3CCN(CC(C)C)CC3)c2n1,4.88,–
CN(C)CCCSc1ccccc1NC(=O)/C=C/c1ccccc1,92.4,–
N#CC(c1ccccc1)(c1ccccc1)c1ccccc1Cl,-3.49,–

# Reference: ChEMBL document CHEMBL4808148, “HDAC6 screening dataset using tau-based substrate in an enzymatic assay yields selective inhibitors and activators” (2021)
